Experimental data published in the supplement of paper PMC10338343.
± gives the standard deviation. The full ranking holds about 8,200 sequences; the median of “pre-steady-state target cleavage rate” is about 0.024, and the highest 2% start at about 1.3. The sample holds the highest values, similar sequences and a random draw of the others, so the mix is not that of the screen.

Test system: MIWI (PIWIL1) piRISC loaded with L1MC piRNA (30 nt)
Test: pre-steady-state target cleavage rate (min^-1); MIWI and MILI are mouse PIWI proteins and EfPiwi is from a freshwater sponge; tags in brackets are library labels; higher = faster piRNA-guided slicing of the target
Details: guide: L1MC piRNA 5'p-UAACUAAAUACUAUGCAAGCUGUAGGUCCU
Outline: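 A transcribed, DNA-blocked target RNA library […] was incubated at 33 °C for 0–8 or 0–960 min with 1 nM active affinity-purified piRISC carrying one synthetic guide, in HEPES–potassium acetate buffer with or without 500 nM GTSF1 partner protein. Uncleaved targets were then sequenced and normalised to depth and to weakly complementary targets. Data from three trials were pooled, with k3 capped at 0.0001 min^-1, and a burst-and-steady-state fit yielded the pre-steady-state cleavage rate.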

[1] = auxiliary factor: 500 nM mouse GTSF1
[2] = auxiliary factor: none (no GTSF1)
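Further: 1 nM active piRISC with 0.1 nM target library at 33 °C single turnover.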

| Sequence | pre-steady-state target cleavage rate [1] | pre-steady-state target cleavage rate [2] |
| --- | --- | --- |
| UGGACGUACAGCUUGCAUUGUAUUUAGUUA | 0.79 ± 0.05 | 0.0432 ± 0.01 |
| AGGAGCUACAGCUUGCAUAGUAUUUAGUUA | 1.42 ± 0.055 | 0.0984 ± 0.016 |
| UCCUGGAACAGCUUGCAUAGAUUUUAGUAA | 0.0419 ± 0.015 | – |
| UGGACCUAGAGCUUGCUUAGUAUUUAGUUA | 1.18 ± 0.095 | 0.0321 ± 0.0069 |
| UCCACCUACAGCUUGCUUAGUUUUUAGUUA | 0.175 ± 0.017 | 0.0103 ± 0.002 |
| UCCUGGAUGUGCUUGCAUAGUGAUUUAGUUA | 0.00393 ± 0.0038 | – |
| UCGACCUAUAGCUUGCAUAGUAUUUAGUUA | 1.04 ± 0.055 | 0.0703 ± 0.014 |
| UCCUCCUUCAGCUUGGAUAGUAUUUAGUUA | 1.19 ± 0.041 | 0.0358 ± 0.0057 |
| UCCACCUACACCUUGCAUAGUAUAUAGUUA | 0.543 ± 0.068 | 0.025 ± 0.0054 |
| UCCUGGAUGUCGAUGCAUAGUAUUUGAGUUA | 0.0114 ± 0.0044 | – |
| UGGACCUACAGCUUGAAUAGUAUUUAGUUA | 1.63 ± 0.08 | 0.0423 ± 0.0078 |
| UGGACCUACAGCUUGCAUAGUAUUAUAGUUA | 1.24 ± 0.062 | 0.052 ± 0.011 |
| UCCUGGAUGUGCUUGCAUAGUAUUUUAGUUA | 0.128 ± 0.018 | 0.021 ± 0.0069 |
| UGGUCCUACUGCUUGCAUAGUAUUUAGUUA | 1.22 ± 0.05 | 0.0687 ± 0.01 |
| UCCUCCUACAGCUUGCAUAGUAUAUUGUUA | 0.368 ± 0.033 | 0.0145 ± 0.0039 |
| UGGACCUACAGCUUGCUUAGUAUUUAGUUA | 1.56 ± 0.094 | 0.0426 ± 0.011 |
| AGGACUUACAGCUUGCAUAGUAUUUAGUUA | 1.39 ± 0.064 | 0.0831 ± 0.012 |
| UGGACCUACAGCUUGCAUACUUUUUAGUUA | 0.0337 ± 0.0046 | 0.00745 ± 0.0014 |
| UCGACCUACAGCAAGCAUAGUAUUUAGUUA | 1.4 ± 0.083 | 0.00748 ± 0.0028 |
| AGGACCAUCAGCUUGCAUAGUAUUUAGUUA | 1.3 ± 0.048 | 0.0926 ± 0.017 |
| UGGACCUACAGCUUGCAUAGUAUUUAUUA | 0.126 ± 0.015 | 0.00594 ± 0.0034 |

| Sequence | pre-steady-state target cleavage rate [1] | pre-steady-state target cleavage rate [2] |
| --- | --- | --- |
| UCCUCCUUCAGCUUGCAUAGUAUUUAGUAA | 0.717 ± 0.04 | 0.0202 ± 0.0041 |
| UGGAACUACAGCUUGCAUAGUAUUUAGUUA | 1.09 ± 0.041 | 0.0698 ± 0.011 |
| UCCUGCUACAGCUUGCUUAGAAUUUAGUUA | 0.247 ± 0.026 | 0.00845 ± 0.0029 |
| UCCACCUAGCAGCUUGCAUAGUAUUUAGUUA | 0.833 ± 0.057 | 0.0454 ± 0.0087 |
| UCCUCCUACACCUUGCAUAGAAUUUAGUUA | 0.341 ± 0.082 | 0.00682 ± 0.0023 |
| UCGACCUACAGCUUGCAUAGAAUUUUCAAA | 0.369 ± 0.059 | – |
| UCCUCGAACAGCUUGCAUAGUAUUUAGUUA | 1.39 ± 0.039 | 0.0825 ± 0.015 |
| UCCUGGAUCAGCUUGCAUAGUCUUUAGUUA | 0.841 ± 0.035 | 0.0552 ± 0.012 |
| AGGGCCUACAGCUUGCAUAGUAUUUAGUUA | 1.39 ± 0.061 | 0.106 ± 0.023 |
| CGGACCUACAGCUUGCAUAGUAUUUAGUUA | 0.743 ± 0.028 | 0.06 ± 0.0088 |
| UCCUGGAACAGCUUGCACAGUAUUUAGUUA | 1.01 ± 0.035 | 0.0853 ± 0.018 |
| AGGACCUACACGCUUGCAUAGUAUUUAGUUA | 1.1 ± 0.065 | 0.0703 ± 0.01 |
| UCCUGCGUACAGCUUGCAUAGUAUUUAGUUA | 1.33 ± 0.062 | 0.0785 ± 0.016 |
| UCCUGGUCCAGCUUGCAUAGUAUUUAGUUA | 0.717 ± 0.055 | 0.0383 ± 0.0079 |
| UCCACCUACAGCUUGCUUAGUAUUUAGUUA | 1.16 ± 0.05 | 0.0305 ± 0.0053 |
| UGGACCUAUAGCUUGCAUAGUAUUUAGUUA | 1.23 ± 0.054 | 0.0564 ± 0.011 |
| AGGAGCUAGAGCUUGCAUAGUAUUUAGUUA | 0.922 ± 0.049 | 0.0536 ± 0.0099 |
| UGGACCUACAGCUUGCAAAGUAUUUAGUUA | 1.36 ± 0.058 | 0.0474 ± 0.0097 |
| UGGUGGUACAGCUUGCAUAGUAUUUAGUUA | 1.3 ± 0.046 | 0.0711 ± 0.012 |
| UCCUGGUACAGCUUGCAUAGUAUUUGGUUA | 0.449 ± 0.037 | 0.0417 ± 0.0074 |
| UCCUGCUCAGCUUGCAUAGUAUUUAGUUA | 1.09 ± 0.043 | 0.0636 ± 0.013 |

| Sequence | pre-steady-state target cleavage rate [1] | pre-steady-state target cleavage rate [2] |
| --- | --- | --- |
| UCGAUCUACAGCUUGCAUAGUAUUUAGUUA | 1.61 ± 0.05 | 0.072 ± 0.013 |
| AGGUCCUACAGCUUGCAUAGUAUUUAGUAA | 0.77 ± 0.055 | 0.0647 ± 0.012 |
| UGGACCUACAGCUUCGAUAGUAUUUAGUAA | 0.307 ± 0.04 | – |
| UCCUGGUUCAGCUAGCAUAGUAUUUAGUUA | 0.872 ± 0.045 | 0.0169 ± 0.004 |
| UCCUCCAACAGCUUGCAUAGUAUUUAGUUA | 1.37 ± 0.041 | 0.0735 ± 0.013 |
| AGGACCUACAGCUUGCAUAGUAUUUAGUUUA | 1.27 ± 0.067 | 0.11 ± 0.019 |
| UGGACGUACAGCUUGCUUAGUAUUUAGUUA | 1.37 ± 0.069 | 0.0454 ± 0.0082 |
| AGGACCUAUCAGCUUGCAUAGUAUUUAGUUA | 1.25 ± 0.055 | 0.0769 ± 0.013 |
| UCCACCUACAGCUUGCAUAGUAAAUACAAA | 0.155 ± 0.037 | – |
| UCCUGGAUCAGCUUGCAAACUAUUUAGUUA | 0.0815 ± 0.0098 | 0.00677 ± 0.003 |
| UCGACCUACAGCAUGCAUUGUAUUUAGUUA | 0.944 ± 0.04 | 0.0101 ± 0.0026 |
| AGGACCUACAGCUUGCUUAGUAUUUAGAAA | 0.486 ± 0.063 | 0.00737 ± 0.0028 |
| UCCUCCUACAGCUUGCAUAGUAUUUAGAUUA | 0.342 ± 0.031 | 0.0121 ± 0.0024 |
| UCGACCACAGCUUGCAUAGUAUUUAGUUA | 1.22 ± 0.051 | 0.0643 ± 0.011 |
| UCCUCCUACAGCUUGCUUAGUAUAUAGUUA | 0.617 ± 0.034 | 0.0104 ± 0.0032 |
| AGGACCUACAGGAAGCAUAGUAUUUUCAAA | 0.132 ± 0.024 | – |
| UCCUGGAUGAGCUUGCAUAGUAUAUUGUUA | 0.165 ± 0.021 | 0.0157 ± 0.004 |
| UCGACCUACAGCUUCGCAUAGUAUUUAGUUA | 1.33 ± 0.07 | 0.0168 ± 0.004 |
| UCCACCUACAGCUUGCAUAGUACUUUAGUUA | 0.447 ± 0.035 | 0.00964 ± 0.0027 |
